nsP2pro primary = blocks chikungunya virus nsP2 protease peptide cleavage; Q8JUX6; Potency, µM (highest dose often 24.9 µM), without a hit: at the highest dose activity change, negative = inhibition, actives largely listed as inhibitors; 1.1% of 31,000 active; FRET peptide cleavage, nsP2pro, fluorescence 1 h; also: nearly all actives have a fitted effect of over 60% in size
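FRET cleavage of 2.5 uM peptide 2 by 150 nM CHIKV protease domain at pH 8.0 (Tris, Tween 20). Compounds at 7 concentrations (up to 25 uM) preincubated 15 min. Fluorescence read after 1 h at room temperature.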
nsP2 cell sec = cell-based CHIKV nsP2 protease inhibition, secondary | shares compounds with nsP2pro primary | cell-based CHIKV nsP2 protease reporter assay | Potency, µM (series often up to 51.1 µM), for inactives: top-dose activity change, negative = inhibition, usual class: inhibitors | 10% of 450 active; also: nearly all actives have a fitted effect of over 70% in size
Target sequence (Q8JUX6 220-798 limits assumed): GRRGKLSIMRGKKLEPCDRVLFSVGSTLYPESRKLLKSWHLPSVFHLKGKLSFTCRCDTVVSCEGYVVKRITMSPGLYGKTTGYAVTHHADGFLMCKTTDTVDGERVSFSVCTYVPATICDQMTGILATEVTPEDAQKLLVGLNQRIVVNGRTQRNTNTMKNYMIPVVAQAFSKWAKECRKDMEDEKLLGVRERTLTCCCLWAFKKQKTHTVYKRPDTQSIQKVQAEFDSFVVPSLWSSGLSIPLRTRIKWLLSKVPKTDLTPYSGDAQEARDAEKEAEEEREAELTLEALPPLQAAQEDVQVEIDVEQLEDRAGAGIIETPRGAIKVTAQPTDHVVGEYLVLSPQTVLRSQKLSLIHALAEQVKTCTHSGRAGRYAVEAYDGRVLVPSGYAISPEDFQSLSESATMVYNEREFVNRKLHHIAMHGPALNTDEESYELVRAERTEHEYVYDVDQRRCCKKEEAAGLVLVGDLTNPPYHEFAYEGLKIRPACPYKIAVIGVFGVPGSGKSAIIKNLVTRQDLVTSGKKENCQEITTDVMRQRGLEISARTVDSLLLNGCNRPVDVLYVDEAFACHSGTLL
NSP2 full ctr = inhibits full-length CHIKV NSP2 enzyme. 39% of 410 active. Potency, µM (highest dose often 50.7 µM), for the others: at the top dose activity change, negative = inhibition, most hits filed as inhibitors. Full-length CHIKV NSP2 protease enzymatic counterscreen. shares compounds with nsP2pro primary; also: nearly all actives have a fitted effect of over 65% in size
Furin counter = selectivity counter-screen for CHIKV nsP2 protease inhibitors: human furin | Potency, µM (titrated, usually from 50.6 µM), without a hit: at the highest dose activity change, negative = inhibition, most hits filed as inhibitors | Recombinant human furin enzymatic counterscreen, fluorogenic substrate | shares compounds with nsP2pro primary | 6% of 410 active
NS23 peptide cs = nsP2pro inhibition on native NS2/3 peptide substrate; shares compounds with nsP2pro primary; Purified CHIKV nsP2 protease, endogenous NS2/3 peptide cleavage; Potency, µM (highest dose often 51 µM), without a hit: at the highest dose activity change, negative = inhibition, most hits filed as inhibitors; 34% of 410 active; also: nearly all actives have a fitted effect of over 55% in size
Papain cs = inhibits papain in a CHIKV nsP2 protease selectivity counterscreen; shares compounds with nsP2pro primary; purified papain protease activity, enzymatic inhibition; Potency, µM (highest dose often 51 µM), for the others: at the highest dose activity change, negative = inhibition, usual class: inhibitors; 5% of 410 active; AID 1964104
nsP2pro confirm = confirmation of CHIKV nsP2 protease inhibitors; shares compounds with nsP2pro primary; CHIKV nsP2 protease enzymatic activity, qHTS; Potency, µM (top dose mostly 25.5 µM), for the others: top-dose activity change, negative = inhibition, hits mostly inhibitors; 43% of 410 active; AID 1964105; also: nearly all actives have a fitted effect of over 75% in size
HCV NS3 4A cs = selectivity counter-screen for CHIKV nsP2 protease inhibitors: HCV NS3/4A | shares compounds with nsP2pro primary | Potency, µM (highest dose often 50.9 µM), hits mostly inhibitors | HCV NS3/4A protease biochemical counterscreen | 20% of 410 active; also: nearly all actives have a fitted effect of over 55% in size
* marks the source's active call; other numbers are inactive results; i = inactive; ? = inconclusive; [ ] = remark or other dose. The sample as a whole holds a higher share of hits than the screen did. Calls follow the shape of the full dose curve. % is scaled to controls: 0 for no effect and ±100 for the full control effect; potency is read from the fitted curve at half-maximal effect.

SMILES	nsP2pro primary	others
O=C(NC1CCCCC1)[C@@H]1Cc2nc[nH]c2CN1Cc1ccc(Cl)cc1	i
CCC(C)c1ccc(NC(=O)Cn2cnc3c2c(=O)n(C)c(=O)n3C)cc1 (stereo unspecified)	-3.2%
Cc1cccc(OCC(=O)c2ccc3c(c2)N(C(C)C(=O)N2CCOCC2)C(=O)CO3)c1C (stereo unspecified)	i
C(#Cc1nc2ncccc2nc1OCCN1CCCC1)c1ccccc1	7µM*	nsP2 cell sec=?;NSP2 full ctr=18.3µM*;Furin counter=23.1µM*;NS23 peptide cs=16.3µM*;Papain cs=97.6%;nsP2pro confirm=7.98µM*;HCV NS3 4A cs=i
Brc1ccc(CN2CCc3nc(Nc4ccccc4)ncc3C2)s1	?	nsP2 cell sec=35.3%;NSP2 full ctr=2.9%;Furin counter=-9.8%;NS23 peptide cs=2.3%;Papain cs=-14.2%;nsP2pro confirm=-4.9%;HCV NS3 4A cs=i
Cc1cc(CN2CCC23Cc2ccccc2NC3=O)no1 (stereo unspecified)	-15.9%[39.2 µM]
C=C1C(=O)O[C@@H]2[C@H]1[C@H](O)C[C@]1(C)[C@@H](O)CC=C(C)[C@@H]21	?	nsP2 cell sec=?;NSP2 full ctr=-6.9%;Furin counter=2.0%;NS23 peptide cs=-11.0%;Papain cs=-11.1%;nsP2pro confirm=-17.2%;HCV NS3 4A cs=i
O=C1c2ccccc2NC(c2ccc(-c3ccc(-c4ccccc4)cc3)o2)N1O (stereo unspecified)	i
O=C(Nc1nnc(-c2ccncc2)s1)Nc1ccc(Cl)c2ccccc12	-3.4%
C=C1CC23CCC4[C@@](C)(CCC[C@@]4(C)C(=O)O)C2CCC1C3 (stereo partly specified)	12.9%
CCOC(=O)c1ccccc1C(=O)OCC	3.8%
COc1ccc(C2CC(=O)N3CN(C4CCCCC4)CSC3=C2C#N)c(OC)c1 (stereo unspecified)	8.91µM*	nsP2 cell sec=-5.3%;NSP2 full ctr=18.3µM*;Furin counter=-8.8%;NS23 peptide cs=?;Papain cs=-7.6%;nsP2pro confirm=?;HCV NS3 4A cs=i
Cc1nn(-c2ccc(F)cc2)c(C)c1[C@@H]1C=C[C@@H](NC(=O)NC(C)C)C1	-8.4%[39.2 µM]
O=C(c1ccc(OC2CCN(C(=O)C3CCCC3)CC2)nc1)N1CCOCC1	i
N[C@@H](CO)C(=O)Nc1ccc(Cl)cc1C(=O)c1ccc[nH]1	-4.2%
COc1ccc(NS(=O)(=O)c2ccc(N)cc2)nn1	-4.1%
COCCn1c(C)cc(O)c(C(c2ccccc2OC)N2CCN(c3ccccc3)CC2)c1=O (stereo unspecified)	?	nsP2 cell sec=2.6%
Cc1cnn(CCC(=O)N2CCC3(CCOCC3)CC2)c1	16.4%
COc1ccccc1NCc1cccn1-c1nnc(N2CCCCCC2)s1	-26.9%
COc1ccc(CNC(=O)C2CCC(CNS(=O)(=O)c3ccc4c(c3)CCCC(=O)N4)CC2)cc1 (stereo unspecified)	-9.7%
NC(CO)C(=O)NNCc1ccc(O)c(O)c1O (stereo unspecified)	1.76µM*	nsP2 cell sec=-8.6%;NSP2 full ctr=6.51µM*;Furin counter=-9.1%;NS23 peptide cs=4.11µM*;Papain cs=-0.8%;nsP2pro confirm=1.26µM*;HCV NS3 4A cs=?
COc1ncc(Nc2ncc([C@@H](C)N3CCN(S(C)(=O)=O)CC3)cc2-c2nc(C)nc(N)n2)cc1F	?	nsP2 cell sec=112.9%;NSP2 full ctr=0.0%;Furin counter=-16.9%;NS23 peptide cs=1.0%;Papain cs=?;nsP2pro confirm=-4.5%;HCV NS3 4A cs=i
O=C(NC1(c2ccccc2)CC1)c1c(CN2CCC(N3CCCCC3)CC2)c(-c2cccc(C(F)(F)F)c2)nc2cc(Br)ccc12	65.5%
O=C(NCc1ccc(S(=O)(=O)c2cccc(C(F)(F)F)c2)cc1)c1cnc2[nH]ncc2c1	0.8%
N[C@H]1Cc2ccccc2N(O)C1=O	50.0%
Cc1ncoc1C(=O)N1CCC2(CC1)CC(N(Cc1ccccc1)C1CC1)CCO2 (stereo unspecified)	-9.6%
O=S(=O)(Nc1nccs1)c1ccc(Nc2nc(-c3ccc(F)cc3)cs2)cc1	i
O=C(Nc1ccc(N2CCN(CCOc3ccc(Cl)cc3)CC2)c(C(=O)O)c1)c1ccc(F)cc1	3.55µM*	nsP2 cell sec=1.7%;NSP2 full ctr=3.26µM*;Furin counter=?;NS23 peptide cs=8.19µM*;Papain cs=15.9%;nsP2pro confirm=7.11µM*;HCV NS3 4A cs=2.06µM*

Bioassay records (PubChem)
